From PubChem BioAssay (Tox21)
Records with an inconclusive call do not appear. Values without a mark were called inactive. Calls of active or inactive are those of the source. The call rests on the fitted dose curve; in most records, active means well fitted cell-killing curve with a large enough effect in the repeat runs; inconclusive means weak or mixed curves, or effect the other way; inactive means flat fitted curve, though single readings scatter.

Assay: qHTS RealTime-Glo MT Cell Viability Assay in HEK293 cells - 16 hour (AID 1224872); further: nearly all actives have a fitted effect of over 50% in size; on activity change, negative = cytotoxicity: top concentration of the series differs between compounds
Details: RealTime-Glo luminescence; series mostly up to 76.8 µM; activity change, negative = cytotoxicity: at the top concentration
Source text: National Center for Advancing Translational Sciences [NCATS]
NIH Chemical Genomics Center [NCGC]
U.S. Environmental Protection Agency [EPA]
National Institutes of Environmental Health Sciences [NIEHS]
National Toxicology Program [NTP]
U.S. Food and Drug Administration [FDA]
Measure of cell viability is critical in the cell-base assay. Analysis of cell viability is necessary for the characterization of cell responses to cytotoxic drugs and environmental stress. A RealTime-Glo MT Cell Viability Assay to monitor cell viability in real time of continues cell culture during 40 hours of compound treatment was used to screen Tox21 10K library compounds in Hek293 cells. The RealTime-Glo MT Cell Viability Assay is a nonlytic, homogeneous, bioluminescent method to measure cell viability in real time using a simple, plate-based method. The assay involves adding NanoLuc luciferase and a cell-permeant prosubstrate to cells in culture. Viable cells reduce the proprietary prosubstrate to generate a substrate for NanoLuc luciferase. This substrate diffuses from cells into the surrounding culture medium, where it is rapidly used by the NanoLuc Enzyme to produce a luminescent signal. The signal correlates with the number of viable cells, making the assay well suited for cytotoxicity studies.
Tox21 Assay Protocol Summary:
The mixture of Hek293 cell suspension and reagents were dispensed at 600cells/6 ul/well in 1536-well tissue culture treated black solid bottom plates using a Multidrop dispenser. After the assay plates were incubated at a 37 C/5% CO2 incubator for 5 hours, 23 nL of compounds dissolved in DMSO, positive and negative controls was transferred to the assay plate by a pintool work station. The plates were incubated at 37 C for 40 hours. The luminescence intensity were measured at 0h, 8h, 16h, 24h, 32h and 40h time points using ViewLux plate reader during compound treatment.
On the % scale 0 is the no-effect control and ±100 the full control effect; potency means the concentration at half of the fitted maximal effect.

| SMILES | activity change, negative = cytotoxicity | Potency |
| --- | --- | --- |
| CNc1c2c(nn1C)CCCC2 | -3.36% [at 35.3 µM] | – |
| Cc1cn([C@H]2C[C@H](F)[C@@H](CO)O2)c(=O)[nH]c1=O | 11% [at 35.3 µM] | – |
| CCC(=O)OCc1ccc(OC)cc1 | 2.96% | – |
| CSCC[C@H](NC(=O)[C@H](Cc1c[nH]c2ccccc12)NC(=O)CCNC(=O)OC(C)(C)C)C(=O)N[C@@H](CC(=O)O)C(=O)N[C@@H](Cc1ccccc1)C(N)=O | -0.237% [at 35.3 µM] | – |
| CC(=O)c1ccc[nH]1 | 0.832% | – |
| O=C(O)CCCc1c[nH]c2ccccc12 | -9.88% | – |
| CCC(C)(C)C(=O)O | 0.976% | – |
| CCOC(=O)c1ccc(NC(=O)CN2CCCCC2)cc1 | -18.2% [at 35.3 µM] | – |
| CCCCCCCCCCCSCC(=O)O | 0.551% | – |
| CCCCCCCCCCCCCCCC(=O)OCC | 0.479% | – |
| CCC1CCC(CCC(=O)O)C1 (stereo not given) | 0.249% | – |
| COc1ccc(-n2nc(C(F)F)cc2-c2ccc(S(C)=O)cc2)cc1 (stereo not given) | -18.2% | – |
| CC(C)C1CCC(C(=O)N[C@H](Cc2ccccc2)C(=O)O)CC1 (stereo not given in full) | 0.434% [at 35.3 µM] | – |
| Cc1ccc(S(=O)(=O)NC(=O)NC2CCCCC2)cc1 | 5.67% [at 35.3 µM] | – |
| Nc1nc2ccc(OC(F)(F)F)cc2s1 | -21.5% [at 35.3 µM] | – |
| C[C@@H]1[C@H](O)[C@@H](C)/C=C/C=C\C=C\C=C\C=C\C=C\C=C\[C@H](O[C@@H]2O[C@H](C)[C@@H](O)[C@H](N)[C@@H]2O)C[C@@H]2O[C@](O)(C[C@@H](O)C[C@@H](O)[C@H](O)CC[C@@H](O)C[C@@H](O)CC(=O)O[C@H]1C)C[C@H](O)[C@H]2C(=O)O (stereo in doubt) | -0.582% | – |
| Cc1ccccc1S(N)(=O)=O | 15.1% | – |
| CC(=O)C(C)=O | 16.1% | – |
| CCCCCCCC(=O)Oc1c(Br)cc(C#N)cc1Br | – | 38.8 µM (active) |
| COc1ccc(/C=C/C(=O)c2ccc(OC)cc2OC)cc1 | -20% [at 35.3 µM] | – |

| SMILES | activity change, negative = cytotoxicity | Potency |
| --- | --- | --- |
| Cc1oc(=O)oc1COC(=O)[C@@H]1N2C(=O)[C@@H](NC(=O)[C@H](N)c3ccccc3)[C@H]2SC1(C)C | 9.15% [at 35.3 µM] | – |
| OCC(CO)n1cnc(-c2ccc(F)cc2)c1-c1ccnc(Oc2ccccc2)n1 | -22.8% | – |
| C1=CCC2CC=CC2C1 (stereo not given) | 19.9% | – |
| O=C1NC(=O)c2cccc3cccc1c23 | -5.04% | – |
| Cc1cccc2sc(N)nc12 | 19.6% | – |
| CC(=O)NNC(C)=O | 1.81% | – |
| CC1C(C)(C)C2=C(C(=O)CCC2)C1(C)C (stereo not given) | -15% | – |
| CC(C)(C(=O)c1cccnc1)c1cccnc1 | 2.63% [at 35.3 µM] | – |
| O=S(=O)(Cl)c1c(Cl)cccc1Cl | -2.86% | – |
| O=[N+]([O-])C1(Br)COCOC1 | – | 38.9 µM (active) |
| CC[C@H]1OC(=O)[C@H](C)[C@@H](O[C@H]2C[C@@](C)(OC)[C@@H](O)[C@H](C)O2)[C@H](C)[C@@H](O[C@@H]2O[C@H](C)C[C@H](N(C)C)[C@H]2O)[C@](C)(O)C[C@@H](C)CN(C)[C@H](C)[C@@H](O)[C@]1(C)O | -7.16% [at 35.3 µM] | – |
| COC(CC(C)CCCC(C)(C)O)OC (stereo not given) | -0.986% | – |
| Cc1ccc2c(c1)CCCN2 | 1.7% | – |
| Cc1ccc(NC(=O)N(C)C)cc1NC(=O)N(C)C | 0.385% | – |
| CC(C)(C)NCC(O)COc1cccc2c1C[C@H](O)[C@H](O)C2 (stereo not given in full) | 3.94% [at 35.3 µM] | – |
| CC(C)OC(=O)c1ccccc1C(=O)OC(C)C | -13.8% | – |
| CCOCCC(=O)OCC | 2.82% | – |
| O=C(O)CN1C(=O)c2cccc3cccc(c23)C1=O | 7.78% [at 35.3 µM] | – |
| CCN(CC)CCNC(=O)c1cc(Cl)c(N)cc1OC | -9.64% [at 35.3 µM] | – |
| CC(CO)(CO)C(=O)O | -2.97% | – |
